Source: PubChem BioAssay
In the library only some 0.94% were active in any assay of this set; here they are far more common.
Autofluor Jurkat – compound fluoresces in Jurkat cells, VLA-4 screen interference; actives 0.61% (n = 24,000); AID 576; compound autofluorescence, flow cytometry; hits give high values; 1 = vehicle-only cell background; fluorescence ratio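 (tested at 10 µM compound in the well)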;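 active = fluorescence ratio above 2.44, which is 1 plus 3 SD of all ratios; inconclusive = signal too bright to measure linearly, ratio around 10 or more; inactive = fluorescence ratio below 2.44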;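 note: green fluorescence of cells measured with 488 nm excitation and 530 nm emission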
VLA-4 allo ag – allosterically activates the human VLA-4 integrin. activation, % at 10 µM (by protocol). AID 528. P13612. 24,000 tested, under 10 active. Jurkat cells, LDV-FITC binding, flow cytometry;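 active = fluorescent ligand binding to cells raised by more than 40% of the manganese-induced maximum; inconclusive = compound's own fluorescence above 85% of the ligand control signal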;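 note: 0% = ligand binding without compound and 100% = manganese-stimulated maximal binding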
26S disassembly – blocks ATP-dependent breakdown of the yeast 26S proteasome; anti-FLAG beads, GFP-proteasome disassembly, flow cytometry; inhibition of disassembly, % (concentration not given with the values); actives 0.2% (n = 24,000); AID 751;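 active = inhibition of disassembly above about 33%, limit read from the data; inconclusive = likely self-fluorescent, control bead median signal at least 40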;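 note: plate controls were ATP control with full disassembly for no effect and ATP-gamma-S intact proteasomes for full effect; higher percent means more bead fluorescence retained so stronger block of disassembly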
VLA-4 antagonist – blocks LDV-FITC ligand binding to Mn2+-activated human VLA-4 integrin; Jurkat cells, LDV-FITC binding with Mn2+, flow cytometry; 100% = Mn2+-driven binding gain fully reversed; inhibition, % at 10 µM (by protocol); actives 0.2% (n = 24,000);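 active = inhibition above 50%; inconclusive = compound itself fluorescent, judged against control cell fluorescence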;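 note: 0% = Mn2+ stimulated cells lacking compound and 100% = ligand binding without Mn2+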
* hit, by the source's call; ? = inconclusive; . = no result given.

SMILES | Autofluor Jurkat | VLA-4 allo ag | 26S disassembly | VLA-4 antagonist
FC(F)(F)c1ccc(N2CCOCC2)c(Nc2nc3ccccc3n3cnnc23)c1 | 2.72* | ? | 0.9 | ?
COc1ccc(NC(=O)CCc2nc(-c3ccccc3F)no2)cc1 | 0.97 | 5.5 | 3.3 | -33.5
C=C(C)C1Cc2nc(N)nc(C)c2C1 (stereo not drawn) | 0.94 | -7.0 | 0.7 | 17.0
Cc1ccc(C)c(N2CCN(C(=O)CN(C)S(=O)(=O)c3cnc[nH]3)CC2)c1 | 1.04 | 1.0 | 0.0 | 3.0
CCOC(=O)C1=C(C)N=c2s/c(=C\c3cccn3C)c(=O)n2C1c1cccc(OC)c1OC (stereo not drawn) | 7.77* | ? | 14.1 | ?
COc1ccccc1N1CCN(C(=O)c2sc3nc(-c4ccccc4)cn3c2C)CC1 | 3.16* | ? | 1.4 | ?
COc1ccccc1NS(=O)(=O)c1ccc(Br)s1 | 1.11 | -1.0 | 1.6 | -4.0
CC(=O)C1=C(C)N=c2s/c(=C/c3ccc4c(c3)OCO4)c(=O)n2C1c1ccc(N(C)C)cc1 (stereo not drawn) | 8.5* | ? | 15.9 | ?
CCOC(=O)c1ccc(NC(=O)Nc2ccc3c4c(cccc24)C(=O)N3CC)cc1 | 3.11* | ? | 1.1 | ?
Cc1c(Cl)cccc1NC(=O)c1cc(C2CC2)on1 | 1.01 | 4.0 | 0.6 | 16.0
CC(C)Oc1ccc(C(CC(=O)O)NC(=O)C2CCCCC2)cc1 (stereo not drawn) | 1.04 | -11.5 | -0.1 | 96.5*
S=C(c1ccc(N2CCOCC2)cc1)N1CCCCC1 | 1.02 | 8.0 | -0.1 | -10.0
C=CCn1nnc2sc3c(c2c1=O)CCC(C)C3 (stereo not drawn) | 1.02 | -4.0 | -1.1 | -5.0
Cc1ccc(N2CCN(C(=S)c3ccc(N(C)C)cc3)CC2)cc1 | 3.52* | ? | 6.3 | ?
COC(=O)c1ccc2c(c1)NC(=O)C(N1CCCC1)S2 (stereo not drawn) | 4.98* | ? | 20.2 | ?
CCOc1ccccc1N1CCN(c2nc(N)c(C#N)c(CC#N)c2C#N)CC1 | 5.24* | ? | 19.2 | ?
O=C1CS/C(=N\C(=O)N2c3ccccc3Sc3ccccc32)N1 | 1.21 | -18.0 | 5.0 | 14.0
COc1cc2[nH]c(=O)n(CCCCCC(=O)N3CC=C(c4ccccc4)CC3)c(=O)c2cc1OC | 1.05 | -1.0 | . | 13.0
CCOc1ccccc1C(=O)N1CCN=C1SCc1cccnc1 | 1.03 | ? | -0.2 | ?
N#C[C@@H]1[C@@H]2C(=O)N(c3ccc4c(c3)OCCO4)C(=O)[C@@H]2C2c3ccccc3C=CN21 (stereo partly drawn) | 5.22* | ? | 6.4 | ?
Cn1c(=O)n(CCN2CCOCC2)c(=O)c2c1nc1n2CCN1c1ccccc1 | 1.86 | ? | 4.4 | ?
Cc1nnc(SCc2nc3ccccc3s2)n1-c1ccccc1 | 2.8* | ? | ? | ?
CCOC(=O)N1CCC(NC(=O)CCc2c(C)nc3c(c(C)nn3C(C)(C)C)c2C)CC1 | 0.97 | -11.0 | 0.8 | 15.7
CCCN(CCC)CCCNS(=O)(=O)c1ccc2c(c1)oc(=O)n2C | 3.7* | ? | 1.0 | ?
CCOC(=O)c1c(C)oc2ccc(O)c(CN(C)C)c12 | 0.97 | 2.0 | -1.4 | -19.5
SMILES | Autofluor Jurkat | VLA-4 allo ag | 26S disassembly | VLA-4 antagonist
CCOc1ccccc1N1CCN(c2nc3ccccc3nc2C(C#N)C(=O)OC)CC1 (stereo not drawn) | 1.53 | 3.0 | 1.8 | -24.5
CCCCCNC(=O)CCCCn1c(=O)[nH]c2cc(OCC)c(OCC)cc2c1=O | 1 | -10.5 | 0.6 | 77.7*
O=C1c2ccccc2-c2nc3ncnn3c(-c3ccccc3Cl)c21 | 3.7* | ? | -0.8 | ?
Nc1ccc(Nc2ccccc2N)cc1 | 5.23* | ? | ? | ?
Cc1ccc(C)c(N2CCN(S(=O)(=O)c3c(C)noc3/C=C/N(C)C)CC2)c1 | 1.03 | -3.0 | 48.8* | ?
CCOC(=O)c1c(C)oc2c1c(/C=N/c1ccccn1)c(O)c1ccccc12 | 8.86* | ? | ? | ?
C=C(C)C1Cc2c(C)nn(-c3nc(C)cc(C)n3)c2C1 (stereo not drawn) | 1 | -20.0 | 2.8 | 54.0*
COc1cccc(NS(=O)(=O)c2ccc(Br)s2)c1 | 2.86* | ? | 2.1 | ?
COc1ccc2nc(NC(=O)C3CCCN(S(=O)(=O)c4cccc5nonc45)C3)sc2c1 (stereo not drawn) | 2.57* | ? | 31.7 | ?
Cc1cc(C)cc(-n2nnc(C(=O)NCc3ccccc3Cl)c2N)c1 | 2.77* | ? | 0.4 | ?
CCOC(=O)Cn1c(=O)oc2cc(S(=O)(=O)N3CCCC(C(=O)OCC)C3)ccc21 (stereo not drawn) | 3.14* | ? | -5.3 | ?
O=C(NCc1ccco1)C1CCCN(S(=O)(=O)c2cccc3cccnc23)C1 (stereo not drawn) | 1.2 | ? | 1.1 | ?
CCOc1cc2[nH]c(=O)n(CCCCC(=O)NC3CCCCC3)c(=O)c2cc1OCC | 1.03 | -18.0 | -2.3 | 26.0
CCCSc1nnc(Cn2c(=O)sc3ccccc32)n1-c1ccccc1 | 0.92 | 3.0 | -1.1 | -2.0
Cc1ccc(S(=O)(=O)C(C#N)c2nc3ccccc3nc2OC(C)C)cc1 (stereo not drawn) | 1.14 | 0.5 | -0.4 | 0.5
Cc1n[nH]c(C)c1S(=O)(=O)Nc1ccc2c(c1)OCCO2 | 1.09 | -6.0 | -1.2 | -3.7
Cc1noc(C)c1S(=O)(=O)Nc1ccc(C(=O)NCCc2ccccc2)cc1 | 1.12 | -5.0 | -2.7 | 55.0*
Cc1oc(-c2ccccc2F)nc1CSCC(=O)NCc1ccc2c(c1)OCO2 | 1.06 | -7.1 | -1.1 | 14.8
O=C(Nc1ccon1)c1cnc2sccn2c1=O | 2.49* | ? | -0.8 | ?
O=C(CSc1nccc2ccccc12)N1CCN(c2ccccn2)CC1 | 1.13 | -12.0 | -1.4 | 4.0
CCC(=O)c1ccc(OCC(O)Cn2cnc3ccccc32)cc1 (stereo not drawn) | 3.21* | ? | -0.1 | ?
O=c1c[n+]([O-])c2ccccc2n1OCc1ccccn1 | 1.69 | ? | 0.6 | ?
Cc1noc(/C=C/c2ccco2)c1S(=O)(=O)N1CCC(C(=O)N(C)Cc2ccccc2)CC1 | 1.09 | -2.0 | 45.8* | 24.0
CCOC(=O)Cn1c(=O)oc2cc(S(=O)(=O)NCc3cccs3)ccc21 | 1.39 | ? | 2.6 | ?
CC(C)(CC(=O)N1CCN(c2ccc(Cl)cc2)CC1)CC1=NS(=O)(=O)c2ccccc2N1 | 1.02 | 3.0 | ? | -4.0
CCOc1ccc(S(=O)(=O)N2CCc3ccccc3C2)cc1 | 3.23* | ? | 0.9 | ?
CCOC(=O)Cn1c(=O)oc2cc(S(=O)(=O)NCc3ccccn3)ccc21 | 3.65* | ? | -0.3 | ?
Cc1nc2ccccc2c2oc(C(=O)NCc3ccccn3)cc12 | 1.02 | -4.0 | 0.4 | -7.7
O=C(Cc1ccc(-n2cccc2)cc1)N1CCc2ccccc21 | 4.92* | ? | 21.2 | ?
Cc1ccc(NC(=O)C2CCCN(S(=O)(=O)c3cccs3)C2)cc1 (stereo not drawn) | 1.14 | -13.0 | -0.9 | 67.5*
